The record followed here is PubChem BioAssay (Tox21).

Experiment [1] concerns the target Gonadotropin-releasing hormone receptor (Homo sapiens) (UniProt P30968). The experiment is described as follows: Human gonadotropin-releasing hormone receptor (GnRHR) small molecule agonists, calcium flux assay in GnRHR-HEK293 cells (AID 1920063). Note: nearly all actives have a fitted effect of over 35% in size. A digest of the protocol: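 HEK293 cells stably expressing human GnRHR were plated 18 h at 37 °C, loaded with calcium dye 1 h at 37 °C, then given compound in agonist mode; fluorescence (Ex/Em 480/540) read kinetically for 3 min at 1 s intervals.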
In general terms: Calcium flux is commonly read through the fluorescence of an indicator in the cells.

Experiment [2] addresses KiSS-1 receptor (Homo sapiens) (UniProt Q969F8). The experiment is described as follows: Human kisspeptin (KISS1R) small molecule agonists, calcium flux assay in KISS1R-HEK293 cells (AID 1920064; active = well fitted activation curve with a large enough effect in the repeat runs). A digest of the protocol:
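HEK293 cells stably expressing human KISS1R were plated 18 h at 37 °C, loaded with calcium dye for 1 h at 37 °C, then given compound by pin tool. Fluorescence (Ex/Em 480/540) was read kinetically for 3 min.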

A short description of experiment [3]: G protein-coupled receptor (GPCR) small molecule agonists, calcium flux assay: HEK293 wild type cell line counter screen (AID 1920065). A digest of the protocol:
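Cells were plated and cultured 18 h at 37 C/5% CO2, then loaded with calcium dye for 1 h at 37 C. Compounds in DMSO were pin-transferred in agonist mode, and fluorescence (Ex/Em 480/540) was read kinetically for 3 min at 1 s intervals.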

A short description of experiment [4]: p53 small molecule agonists, cell-based qHTS assay with human liver microsomes (AID 1963577). A digest of the protocol: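 p53RE-bla cells, 4,000/well, compound added after 5 h, with human liver microsomes 0.5 mg/mL and NADPH 0.5 mg/mL final; 16 h at 37 C, then LiveBLAzer 2 h RT, fluorescence.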
In general terms: qHTS replaces the single test concentration by a dilution series.

A short description of experiment [5]: p53 small molecule agonists, cell-based qHTS assay with rat liver microsomes (AID 1963578). A digest of the protocol: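 p53RE-bla cells, 4,000/well, pre-incubated 5 h, then given compounds plus rat liver microsomes (0.5 mg/mL final) and NADPH (0.5 mg/mL final). Incubation 16 h at 37 C; beta-lactamase reporter read by LiveBLAzer fluorescence after 2 h at room temperature.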

Experiment [6] in a line: p53 small molecule agonists, cell-based qHTS assay with human liver microsomes: qHTS cell viability counter screen (AID 1963579). Note: nearly all actives have a fitted effect of over 45% in size. In outline: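 p53RE-bla cells, 4,000/well, dosed 5 hours after plating, with human liver microsomes (0.5 mg/mL final) plus NADPH (0.5 mg/mL final), 16 hours at 37 C. Viability read as CellTiter-Glo luminescence after 30 min at room temperature.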

Experiment [7] in a line: p53 small molecule agonists, cell-based qHTS assay with rat liver microsomes: qHTS cell viability counter screen (AID 1963580). Note: nearly all actives have a fitted effect of over 45% in size. A digest of the protocol:
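Viability is assessed in parallel with the p53 reporter read: HCT-116 p53RE-bla cells receive compounds plus rat microsomes and NADPH (0.5 mg/mL final apiece), incubate 16 h at 37 C, and then CellTiter-Glo luminescence is recorded.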

Experiment [8] can be described thus: p53 small molecule agonists, cell-based qHTS assay: qHTS cell viability counter screen (AID 1963581). Note: nearly all actives have a fitted effect of over 45% in size. A digest of the protocol:
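p53RE-bla HCT-116 cells were exposed to compounds for 16 h at 37 C; after the beta-lactamase FRET read in the same wells, CellTiter-Glo was added and luminescence (intracellular ATP) read after 30 min at room temperature.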

A short description of experiment [9]: p53 small molecule agonists, cell-based qHTS assay (AID 1963582; active = well fitted activation curve with a large enough effect in the signal ratio in the repeat runs, not every such curve was filed as active; the % refers to the signal ratio). A digest of the protocol: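 p53RE-bla beta-lactamase reporter cells rested 5 h at 37 C/5% CO2, then received compounds in DMSO by pin transfer and were incubated 16 h at 37 C. LiveBLAzer B/G FRET substrate was loaded for 2 h at room temperature before fluorescence reading.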
The target in experiment [10] is 5-hydroxytryptamine receptor 2A (Homo sapiens) (UniProt P28223). The experiment is described as follows: 5-hydroxytryptamine receptor 2A (HTR2A) small molecule antagonists, cell-based qHTS assay (AID 1963586). Note: nearly all actives have a fitted effect of over 45% in size. In outline: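 Antagonist-mode intracellular calcium assay: DOI (4 nM) added after 5 min compound pre-incubation at room temperature to dye-loaded HTR2A-CHO cells. Fluorescence followed for 3 min, sampled every second.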
Chain of 5-hydroxytryptamine receptor 2A (Homo sapiens) (P28223 whole entry, looked up): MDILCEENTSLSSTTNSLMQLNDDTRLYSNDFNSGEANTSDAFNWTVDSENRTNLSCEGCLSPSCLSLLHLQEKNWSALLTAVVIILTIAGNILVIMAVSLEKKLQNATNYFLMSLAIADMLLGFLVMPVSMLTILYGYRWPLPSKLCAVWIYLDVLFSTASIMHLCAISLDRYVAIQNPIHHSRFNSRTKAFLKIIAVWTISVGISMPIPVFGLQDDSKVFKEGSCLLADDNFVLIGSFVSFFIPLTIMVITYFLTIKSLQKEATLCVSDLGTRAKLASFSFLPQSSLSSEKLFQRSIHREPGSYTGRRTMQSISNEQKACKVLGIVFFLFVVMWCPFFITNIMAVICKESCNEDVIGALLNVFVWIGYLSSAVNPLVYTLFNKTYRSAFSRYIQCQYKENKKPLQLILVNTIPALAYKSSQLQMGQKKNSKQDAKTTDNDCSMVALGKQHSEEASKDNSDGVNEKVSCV

Experiment [11] has the same target. The experiment can be described thus: 5-hydroxytryptamine receptor 2A (HTR2A) small molecule agonists, cell-based qHTS assay (AID 1963587). Note: nearly all actives have a fitted effect of over 30% in size. Note: potency is the fitted concentration of half-maximal effect. In outline:
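CHO cells stably expressing human HTR2A, plated 18 h, loaded with calcium dye 1 h at 37 C. Agonist mode: compounds added and intracellular calcium fluorescence recorded kinetically for 2 min at 1 sec intervals.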

Experiment [12] concerns the target Muscarinic acetylcholine receptor M1 (Homo sapiens) (UniProt P11229). The experiment can be described thus: Cholinergic receptor muscarinic 1 (CHRM1) small molecule antagonists, cell-based qHTS assay (AID 1963588). Note: nearly all actives have a fitted effect of over 40% in size. A digest of the protocol:
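CHRM1-CHO calcium-flux assay, antagonist mode. Cells were seeded 18 h, dye-loaded 1 h at 37 C and given compound for 5 min at RT, then acetylcholine was added at 50nM. FDSS fluorescence was read 3 min; 15 concentrations, three runs.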

The target is the same in experiment [13]. The experiment can be described thus: Cholinergic receptor muscarinic 1 (CHRM1) small molecule agonists, cell-based qHTS assay (AID 1963589). Note: nearly all actives have a fitted effect of over 35% in size. In outline: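 CHO cells stably expressing human CHRM1, seeded 18 h at 37 C/5% CO2, dye-loaded 1 h at 37 C, then given compound in agonist mode; intracellular calcium fluorescence read kinetically at 1 s intervals. Fifteen concentrations, three independent runs.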

A short description of experiment [14]: cAMP Responsive Elements (CRE) small molecule antagonists, cell-based qHTS assay (AID 1963591; active = well fitted inhibition curve with a large enough effect in the signal ratio in the repeat runs, not every such curve was filed as active; the % refers to the signal ratio). A digest of the protocol: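 CRE-bla HEK293T cells were plated 18 h at 37 °C/5% CO2, pinned with compound in DMSO, then stimulated with NKH477 at 0.25 uM final for 3 h. LiveBLAzer B/G FRET substrate was added and plates incubated 2 h at room temperature.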
Experiment [15] addresses D(2) dopamine receptor (Homo sapiens) (UniProt P14416). The experiment is described as follows: Dopamine D2 receptor (DRD2) small molecule agonists, cell-based qHTS assay (AID 1963594). Note: nearly all actives have a fitted effect of over 35% in size. A digest of the protocol:
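HEK293 cells stably expressing human DRD2, pre-treated with PDE inhibitor Ro20-1724 (0.1 mM final) and compound 10 min at room temperature, then stimulated with NKH477 (200nM […]) for 30 min. cAMP read by HTRF (665/620 nm).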

Experiment [16] in a line: cAMP Responsive Elements (CRE) small molecule agonists, cell-based qHTS assay (AID 1963590). A digest of the protocol: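 CRE-bla HEK 293T cells in DMEM with 10% dialyzed FBS, NEAA, pyruvate and 25 mM HEPES were plated 18 h at 37 C/5% CO2, then exposed to compounds in DMSO for 3 h before LiveBLAzer B/G FRET substrate addition.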
Experiment [17] has as its target Beta-2 adrenergic receptor (Homo sapiens) (UniProt P07550). The experiment can be described thus: Adrenergic beta2 receptor (ADRB2) small molecule antagonists, cell-based qHTS assay (AID 1963592). Note: series mostly up to about 92 µM; nearly all actives have a fitted effect of over 50% in size. In outline:
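Cells (CHO, stable ADRB2 overexpression) incubated 18-20hr at 37C; compounds added from DMSO; agonist mix (1nM isoproterenol, 100uM IBMX, 25uM Ro-20-1724) added; 0.5hr RT; d2-cAMP and anti-cAMP-cryptate added; 1hr RT; 665/615 nm read.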

Experiment [18] addresses D(2) dopamine receptor (Homo sapiens) (UniProt P14416). The experiment is described as follows: Dopamine D2 receptor (DRD2) small molecule antagonists, cell-based qHTS assay (AID 1963595; active = well fitted inhibition curve with a large enough effect in the signal ratio in the repeat runs, with a control signal flat; the % refers to the signal ratio). In outline:
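HTRF cAMP read-out at 665 and 620 nm emission (340 nm excitation). Antagonist mode: compounds were tested against 12 nM quinpirole in DRD2-HEK293 cells, with 200 nM NKH477 raising cAMP and 0.1 mM Ro20-1724 blocking its breakdown.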

Experiment [19] can be described thus: Nuclear factor erythroid 2-related factor 2/antioxidant responsive element (Nrf2/ARE) small molecule agonists: luciferase reporter gene qHTS assay in human keratinocytes (AID 1919969; note: nearly all actives have a fitted effect of over 35% in size). (Reporter assays use an easily measured gene product as a stand-in for the process of interest.)
Experiment [20] concerns the target Beta-2 adrenergic receptor (Homo sapiens) (UniProt P07550). The experiment can be described thus: Adrenergic beta2 receptor (ADRB2) small molecule agonists, cell-based qHTS assay (AID 1963593).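 Note: CHO cells stably overexpressing human ADRB2.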 In outline:
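CHO cells stably over-expressing ADRB2 were plated overnight at 37C, then dosed with compounds plus a stimulation mix containing 100uM IBMX and 25uM Ro-20-1724 for 0.5hr at room temperature. cAMP was measured by HTRF competition, 1hr.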

Unmarked numbers belong to inactive results. Records with an inconclusive call do not appear. Active and inactive are the calls of the source. Unless noted, calls come from the whole dose curve.
% is set by controls: 0 for no effect and ±100 for the full control effect.

Chain of Beta-2 adrenergic receptor (Homo sapiens) (P07550 whole entry, looked up): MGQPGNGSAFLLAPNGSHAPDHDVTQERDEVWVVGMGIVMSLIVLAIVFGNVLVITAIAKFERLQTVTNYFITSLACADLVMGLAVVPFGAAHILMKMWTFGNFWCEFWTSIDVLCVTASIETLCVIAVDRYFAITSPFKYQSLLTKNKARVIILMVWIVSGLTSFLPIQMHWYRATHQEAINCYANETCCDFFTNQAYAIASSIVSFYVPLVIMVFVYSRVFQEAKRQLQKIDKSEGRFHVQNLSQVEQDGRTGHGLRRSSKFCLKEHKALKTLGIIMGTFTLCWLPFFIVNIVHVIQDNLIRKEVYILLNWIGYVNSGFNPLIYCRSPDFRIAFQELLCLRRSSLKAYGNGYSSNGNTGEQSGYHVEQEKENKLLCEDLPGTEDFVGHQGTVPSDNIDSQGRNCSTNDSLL
Chain of KiSS-1 receptor (Homo sapiens) (Q969F8 whole entry, looked up): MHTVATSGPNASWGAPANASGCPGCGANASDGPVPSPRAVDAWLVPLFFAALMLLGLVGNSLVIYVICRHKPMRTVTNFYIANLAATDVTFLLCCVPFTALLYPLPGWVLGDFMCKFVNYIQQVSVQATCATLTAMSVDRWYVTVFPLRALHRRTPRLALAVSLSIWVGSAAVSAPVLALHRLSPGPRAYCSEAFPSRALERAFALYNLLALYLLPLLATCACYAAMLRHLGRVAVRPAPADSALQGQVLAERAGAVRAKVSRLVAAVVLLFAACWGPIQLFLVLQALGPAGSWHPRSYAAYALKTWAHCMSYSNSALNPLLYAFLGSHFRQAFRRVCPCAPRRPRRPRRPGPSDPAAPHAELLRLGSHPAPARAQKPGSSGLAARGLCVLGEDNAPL
Chain of D(2) dopamine receptor (Homo sapiens) (P14416 whole entry, looked up): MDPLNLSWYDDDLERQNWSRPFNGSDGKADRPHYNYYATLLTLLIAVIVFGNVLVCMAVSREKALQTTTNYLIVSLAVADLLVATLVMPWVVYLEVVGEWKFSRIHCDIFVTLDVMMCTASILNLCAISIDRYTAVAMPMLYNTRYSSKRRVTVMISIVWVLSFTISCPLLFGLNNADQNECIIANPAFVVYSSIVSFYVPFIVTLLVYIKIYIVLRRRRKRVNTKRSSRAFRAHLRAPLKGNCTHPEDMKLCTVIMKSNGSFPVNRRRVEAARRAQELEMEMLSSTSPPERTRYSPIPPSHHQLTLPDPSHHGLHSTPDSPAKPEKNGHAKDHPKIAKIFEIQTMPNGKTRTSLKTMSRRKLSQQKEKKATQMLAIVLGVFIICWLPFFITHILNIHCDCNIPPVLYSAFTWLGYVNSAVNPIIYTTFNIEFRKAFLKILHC
Chain of Muscarinic acetylcholine receptor M1 (Homo sapiens) (P11229 whole entry, looked up): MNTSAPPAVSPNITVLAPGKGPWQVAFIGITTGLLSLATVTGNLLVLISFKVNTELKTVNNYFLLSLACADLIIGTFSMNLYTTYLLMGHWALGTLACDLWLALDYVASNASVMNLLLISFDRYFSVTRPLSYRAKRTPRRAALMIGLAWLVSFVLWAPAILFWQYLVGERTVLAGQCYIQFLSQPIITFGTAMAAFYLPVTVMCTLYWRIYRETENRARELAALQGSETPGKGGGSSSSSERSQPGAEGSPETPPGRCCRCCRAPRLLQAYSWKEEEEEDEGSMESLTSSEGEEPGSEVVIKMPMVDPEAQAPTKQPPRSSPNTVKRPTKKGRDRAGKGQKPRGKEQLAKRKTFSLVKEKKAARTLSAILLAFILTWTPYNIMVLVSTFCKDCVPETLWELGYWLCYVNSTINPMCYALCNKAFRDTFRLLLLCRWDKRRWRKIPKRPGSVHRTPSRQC
Chain of Gonadotropin-releasing hormone receptor (Homo sapiens) (P30968 whole entry, looked up): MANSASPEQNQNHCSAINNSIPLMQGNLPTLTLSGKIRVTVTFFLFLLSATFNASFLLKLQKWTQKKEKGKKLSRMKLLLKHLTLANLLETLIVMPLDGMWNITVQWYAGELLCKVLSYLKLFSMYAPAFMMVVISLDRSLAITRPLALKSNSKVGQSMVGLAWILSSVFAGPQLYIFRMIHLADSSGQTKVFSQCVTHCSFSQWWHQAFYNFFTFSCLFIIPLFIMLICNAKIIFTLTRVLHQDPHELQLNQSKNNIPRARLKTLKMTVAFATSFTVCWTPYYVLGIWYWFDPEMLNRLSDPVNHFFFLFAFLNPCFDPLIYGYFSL

On to `Nc1cccnc1N`, for which the Potency entry in experiment [1], in experiment [2], in experiment [3], in experiment [4], in experiment [5] and in [6] was “inactive” each time. Further, the Potency result in experiment [7], in experiment [8], in [9], in experiment [10], in [11] and in experiment [12] was “inactive” in each case. Further, the Potency result in experiment [13], in [14] and in experiment [15] was “inactive” in each case.
On to `C[C@@H]1CC[C@H]2C(C)(C)[C@H]3C[C@@]12CC[C@@]3(C)O`, for which the Potency result in experiment [1], in experiment [2], in experiment [3], in [4], in experiment [5] and in experiment [6] was “inactive” in each case. Besides, the Potency entry in experiment [7], in experiment [8], in experiment [9], in experiment [12], in [13] and in experiment [16] was “inactive” in each case. Also, the Potency result in experiment [17], in experiment [15] and in experiment [18] was “inactive” in each case. The Potency in [11] was 48.9 µM (active).
With `CCCCCCCCCCCCCCCS(=O)(=O)Oc1ccccc1`, the Potency entry in experiment [1], in [2], in [3], in experiment [4], in experiment [5] and in [6] was “inactive” throughout. Moreover, the Potency entry in experiment [7], in [8], in [9], in experiment [10], in [11] and in [12] was “inactive” throughout. The Potency result in experiment [13], in experiment [16], in experiment [14], in [17], in [15] and in experiment [18] was “inactive” in each case.
For the compound `O=C(O)CN(CCN(CC(=O)O)CC(=O)O)CC(=O)O`, in [1], the activity change was 0.111% [at 2.04 µM, hits give high values]. For the same compound, the activation in experiment [2] was -1.01% [at 2.72 µM]; in [3], 0.597% [at 2.04 µM]; in experiment [4] it was -9.46% [at 2.33 µM]; in experiment [5], -7.74% [at 2.33 µM]; in experiment [9], -4.53% [at 2.33 µM]; in [11], -0.659% [at 2.65 µM]. The activation was -0.34% [at 2.72 µM] in experiment [13], 0.14% [at 3.27 µM] in [16] and 2.74% [at 3.27 µM] in experiment [15]. Also, the results for the activity change, negative = cytotoxicity in [6] and in [8] were -15.2% [at 2.33 µM] and 1.99% [at 2.33 µM], respectively. In experiment [10], the activity, negative = inhibition was -0.852% [at 2.12 µM]. Besides, the activity change, negative = inhibition was 1.65% [at 3.27 µM] in [14], 4.71% [at 3.27 µM] in [17] and 8.25% [at 3.28 µM] in [18].
Consider `C=Cc1ccc(S(=O)(=O)O)cc1`, for which the Potency entry in [1], in [2], in experiment [3], in [4], in [5] and in [6] was “inactive” each time. In addition, the Potency result in [7], in [9], in experiment [10], in experiment [11], in experiment [12] and in experiment [16] was “inactive” each time. The Potency result in experiment [17], in experiment [15] and in [18] was “inactive” throughout.
For the compound `CCCCOCC(C)OCC(C)O` (configuration not stated), the Potency entry in [19], in experiment [3], in [6], in experiment [8], in [10] and in experiment [11] was “inactive” in each case. In addition, the Potency result in [12], in [13], in [16], in experiment [14], in experiment [17] and in experiment [20] was “inactive” each time. For the same compound, the Potency entry in experiment [15] and in [18] was “inactive” throughout.
Take `ClC(Cl)(Cl)c1ccc(C(Cl)(Cl)Cl)cc1`: the Potency result in [1], in experiment [2], in experiment [3], in experiment [4], in experiment [5] and in experiment [6] was “inactive” in each case. In addition, the Potency result in [7], in experiment [8], in experiment [9], in experiment [10], in experiment [11] and in experiment [12] was “inactive” each time. The Potency result in [13], in experiment [16], in experiment [14], in [17], in experiment [15] and in [18] was “inactive” each time.
